Laboratory results: PubChem BioAssay (NCATS)
Inconclusive results are not listed. Calls of active or inactive are those of the source. Calls follow the shape of the dose curve; as a rule, active = well fitted curve in the direction sought with a large enough effect; inconclusive = small, poorly fitted or top-dose-only effect, or another doubt; inactive = no such curve, though single readings can be large; an effect the other way counts as inactive or inconclusive.

Columns and labels:
MCC-13 = assay: qHTS assay to identify novel small-molecules to repurpose for Merkel cell carcinoma treatment (AID 1296009); settings: MCC and control cell lines, CellTiter-Glo viability, 72 h; series mostly up to 46 µM; also: nearly all actives have a fitted effect of over 60% in size
Procedure, shortened: (§1)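 Cells were incubated with compound for 72 hr at 37 degree celsius before CellTiter-Glo addition. Luminescence was normalized with no-cell wells as full cytotoxicity and DMSO as baseline.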

MCC-26 = assay: as above; settings: MCC and control cell lines, CellTiter-Glo viability, 72 h; series mostly up to 46 µM
Procedure, shortened: as §1

MKL-1 = assay: as above; settings: MCC and control cell lines, CellTiter-Glo viability, 72 h; series mostly up to 46 µM
Procedure, shortened: as §1

MKL-2 = assay: as above; settings: MCC and control cell lines, CellTiter-Glo viability, 72 h; series mostly up to 46 µM
Procedure, shortened: as §1

NIH3T3 = assay: as above; settings: MCC and control cell lines, CellTiter-Glo viability, 72 h; at 44.8 µM (top of the series) unless noted
Procedure, shortened: as §1

UISO = assay: as above; settings: MCC and control cell lines, CellTiter-Glo viability, 72 h; series mostly up to 46 µM
Procedure, shortened: as §1

WaGa = assay: as above; settings: MCC and control cell lines, CellTiter-Glo viability, 72 h; series mostly up to 46 µM
Procedure, shortened: as §1

C33A = assay: Primary qHTS to identify gynecologic anti-cancer compounds using libraries of approved drugs and bioactive compounds (AID 1345084); settings: Gynecologic cancer cell panel viability, ATPlite luminescence, 48 h; series mostly up to 57.5 µM; also: nearly all actives have a fitted effect of over 55% in size
Procedure, shortened: (§2)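 Cell viability after 48 h drug treatment, ATPlite luminescence readout; five doses.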

CAOV3 = assay: as above; settings: Gynecologic cancer cell panel viability, ATPlite luminescence, 48 h; series mostly up to 57.5 µM
Procedure, shortened: as §2

CASKI = assay: as above; settings: Gynecologic cancer cell panel viability, ATPlite luminescence, 48 h; series mostly up to 57.5 µM
Procedure, shortened: as §2

Es-2 = assay: as above; settings: Gynecologic cancer cell panel viability, ATPlite luminescence, 48 h; series mostly up to 57.5 µM
Procedure, shortened: as §2

HeLa = assay: as above; settings: Gynecologic cancer cell panel viability, ATPlite luminescence, 48 h; series mostly up to 57.5 µM
Procedure, shortened: as §2

Hek293T [1] = assay: as above; settings: Gynecologic cancer cell panel viability, ATPlite luminescence, 48 h, control line for the selectivity index; series mostly up to 57.5 µM
Procedure, shortened: as §2

JEG-3 = assay: as above; settings: Gynecologic cancer cell panel viability, ATPlite luminescence, 48 h; series mostly up to 57.5 µM
Procedure, shortened: as §2

PA-1 = assay: as above; settings: Gynecologic cancer cell panel viability, ATPlite luminescence, 48 h; series mostly up to 57.5 µM
Procedure, shortened: as §2

SKOV3 = assay: as above; settings: Gynecologic cancer cell panel viability, ATPlite luminescence, 48 h; series mostly up to 57.5 µM
Procedure, shortened: as §2

Tov-21-G = assay: as above; settings: Gynecologic cancer cell panel viability, ATPlite luminescence, 48 h; series mostly up to 57.5 µM
Procedure, shortened: as §2

OV90 = assay: as above; settings: Gynecologic cancer cell panel viability, ATPlite luminescence, 48 h; series mostly up to 57.5 µM
Procedure, shortened: as §2

HEK293T [2] = assay: qHTS assay to identify novel small-molecules to repurpose for Merkel cell carcinoma treatment (AID 1296009); settings: MCC and control cell lines, CellTiter-Glo viability, 72 h; at 44.8 µM (top of the series) unless noted; also: nearly all actives have a fitted effect of over 60% in size
Procedure, shortened: as §1

Measured: Potency

Cn1cc(S(C)=O)c(=O)c2ccc(F)cc21 (centres undefined)
not listed: OV90 | HEK293T [2]
inactive: all other assays above

O=P(O)(O)OCC(O)CO (centres undefined)
not listed: HEK293T [2]
inactive: all other assays above

COc1cc(/C=C/C(N)=O)cc(OC)c1OC
not listed: MCC-26
inactive: all other assays above

CCC(=O)O[C@H]1[C@H](O[C@@H]2[C@@H](C)[C@H](O[C@H]3C[C@@](C)(OC)[C@@H](O)[C@H](C)O3)[C@@H](C)C(=O)O[C@H](CC)[C@@](C)(O)[C@H](O)[C@@H](C)C(=O)[C@H](C)C[C@@]2(C)O)O[C@H](C)C[C@@H]1N(C)C
not listed: NIH3T3 | CAOV3 | Hek293T [1]
inactive: all other assays above

Nc1c[n+](N2CCOCC2)no1
not listed: MCC-26
inactive: all other assays above

COc1cc(C(=O)OC(COCCC(C)C)CN2CCOCC2)cc(OC)c1OC (centres undefined)
not listed: NIH3T3 | CAOV3
inactive: all other assays above

CC(C)C(=O)OCc1cccc(OC(=O)[C@@H]2N3C(=O)[C@@H](NC(=O)Cc4ccccc4)[C@H]3SC2(C)C)c1
not listed: NIH3T3
inactive: all other assays above

CCOc1ccc(NS(=O)(=O)c2ccc(N)cc2)nn1
not listed: MCC-26 | NIH3T3
inactive: all other assays above

NS(=O)(=O)c1cc2c(cc1Cl)CN(C1CCCCC1)C2=O
not listed: MCC-26 | NIH3T3
inactive: all other assays above

CN(C)CCCOC1(Cc2ccccc2)CCCCCC1
not listed: NIH3T3 | SKOV3 | OV90
inactive: all other assays above

OCc1cccnc1
not listed: HEK293T [2]
inactive: all other assays above

C1N2CN3CN1CN(C2)C3
not listed: NIH3T3 | CAOV3
inactive: all other assays above

NC(=O)COCCN1CCN(C(c2ccccc2)c2ccc(Cl)cc2)CC1 (centres undefined)
not listed: HEK293T [2]
inactive: all other assays above

O=C(CCCCC(=O)Nc1c(I)cc(I)c(C(=O)O)c1I)Nc1c(I)cc(I)c(C(=O)O)c1I
not listed: NIH3T3
inactive: all other assays above

C[C@@]12CCC[C@H]1[C@@H]1CC[C@H]3C[C@@H](O)CC[C@]3(C)[C@H]1CC2
not listed: NIH3T3
inactive: all other assays above

NC(=O)NC1N=C([O][Al])NC1=O (centres undefined)
not listed: NIH3T3 | PA-1
inactive: all other assays above

OCCCc1ccccc1
not listed: HEK293T [2]
inactive: all other assays above

CNC(=O)c1cnn(-c2nc(N)c3ncn([C@@H]4O[C@H](CO)[C@@H](O)[C@H]4O)c3n2)c1
not listed: NIH3T3
inactive: all other assays above

CCCCC(CC)COC(=O)c1ccccc1C(=O)O (centres undefined)
inactive: HEK293T [2] inactive [at 92 µM] | MCC-13 | MKL-1 | MKL-2 | UISO | WaGa | C33A | CAOV3 | CASKI | Es-2 | HeLa | Hek293T [1] | JEG-3 | OV90 | PA-1 | SKOV3 | Tov-21-G

C1=CC2C3C=CC(C3)C2C1 (centres undefined)
inactive: HEK293T [2] inactive [at 92 µM] | MCC-13 | MCC-26 | MKL-1 | MKL-2 | UISO | WaGa | C33A | CAOV3 | CASKI | Es-2 | HeLa | Hek293T [1] | JEG-3 | OV90 | PA-1 | Tov-21-G

CCOC(=O)CN1CCCC1=O
not listed: HEK293T [2]
inactive: all other assays above

CCCCCC1Nc2cc(C(F)(F)F)c(S(N)(=O)=O)cc2S(=O)(=O)N1 (centres undefined)
not listed: HEK293T [2]
inactive: all other assays above

Cn1c(=O)c2c(ncn2CC(=O)O)n(C)c1=O
not listed: SKOV3 | HEK293T [2]
inactive: all other assays above

CCOC(=O)OCC/C(SC(=O)OCC)=C(\C)N(C=O)Cc1cnc(C)nc1N
not listed: HEK293T [2]
inactive: all other assays above

CSCC[C@H](NC(=O)[C@H](Cc1c[nH]c2ccccc12)NC(=O)CCNC(=O)OC(C)(C)C)C(=O)N[C@@H](CC(=O)O)C(=O)N[C@@H](Cc1ccccc1)C(N)=O
not listed: HEK293T [2]
inactive: all other assays above

CCOC(=O)Oc1ccc(CCNC(=O)[C@H](CCSC)NC(C)=O)cc1OC(=O)OCC
not listed: HEK293T [2]
inactive: all other assays above

CC(C)C[C@@H]1[C@H](c2ccccc2)OC(=O)N1CCCN1CCCCCC1
not listed: NIH3T3 | HEK293T [2]
inactive: all other assays above

O=C(CS(=O)Cc1ccco1)NC/C=C\COc1cc(CN2CCCCC2)ccn1 (centres undefined)
not listed: NIH3T3 | HEK293T [2]
inactive: all other assays above
